Holding throughout (assay): DAPPL (digital affinity profiling via proximity ligation, sequencing); 10 mM Tris-HCl pH 7.5, 50 mM NaCl, 1 mM DTT, 4% glycerol, room temperature, 30 min; GST-TFs on glutathione beads, 16-mer random dsDNA library, 0.1% formaldehyde crosslink after washing; high values mean tight binding
In one assay the target is T1, FEV (Homo sapiens, UniProt Q99581 1-238).
T1 sequence: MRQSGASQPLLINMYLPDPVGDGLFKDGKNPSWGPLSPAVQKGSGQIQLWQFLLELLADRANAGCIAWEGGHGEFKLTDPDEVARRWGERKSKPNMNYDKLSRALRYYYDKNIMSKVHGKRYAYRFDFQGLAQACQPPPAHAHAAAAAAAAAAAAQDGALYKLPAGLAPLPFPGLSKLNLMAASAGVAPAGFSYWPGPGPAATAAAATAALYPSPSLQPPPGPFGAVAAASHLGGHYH
As to conditions: protein: recombinant; tags: N-terminal GST; dsDNA, one strand shown. The essentials:
(§1)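 In yeast, human transcription factors were expressed with a GST fusion, then pulled down on glutathione beads and given DNA barcodes. Pooled with a tag-only sample, they were exposed to 200 nmole of a 16-mer random double-stranded DNA library (Tris/NaCl/DTT/glycerol buffer, room temperature, 30 min), washed, crosslinked with 0.1% formaldehyde, proximity-ligated using BsaI/T4 ligase for 1 h at 37 °C, PCR-amplified and read on an Illumina NextSeq500. Each hexamer's frequency of reads for a factor, divided by the matching frequency for the tag-only sample, gives the binding signal.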

The target in a further assay is ETV5 (Homo sapiens, UniProt P41161 1-510). As to conditions: protein: recombinant; tags: N-terminal GST; dsDNA, one strand shown. The essentials:
as §1

The target in the next assay is HSF1 (Homo sapiens, UniProt Q00613 1-529). The settings on record: protein: recombinant; tags: N-terminal GST; chain copies: 3; dsDNA, one strand shown. The essentials:
as §1

The target in another assay is T2, SPIC (Homo sapiens, UniProt Q8N5J4 1-248).
T2 sequence: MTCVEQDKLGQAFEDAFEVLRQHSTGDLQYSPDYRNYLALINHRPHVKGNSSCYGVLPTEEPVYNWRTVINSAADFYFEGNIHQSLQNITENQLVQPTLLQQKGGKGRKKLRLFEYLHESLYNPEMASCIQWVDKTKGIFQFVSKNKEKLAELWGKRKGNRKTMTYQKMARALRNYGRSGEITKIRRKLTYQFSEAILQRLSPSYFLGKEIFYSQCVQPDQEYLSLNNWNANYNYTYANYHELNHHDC
The settings on record: protein: recombinant; tags: N-terminal GST; dsDNA, one strand shown. In outline:
as §1

The target in a further assay is ELF4 (Homo sapiens, UniProt Q99607 1-663). As to conditions: protein: recombinant; tags: N-terminal GST; dsDNA, one strand shown. In outline:
as §1

Another assay has as its target T3, ELK4 (Homo sapiens, UniProt P28324-2 1-405).
T3 sequence: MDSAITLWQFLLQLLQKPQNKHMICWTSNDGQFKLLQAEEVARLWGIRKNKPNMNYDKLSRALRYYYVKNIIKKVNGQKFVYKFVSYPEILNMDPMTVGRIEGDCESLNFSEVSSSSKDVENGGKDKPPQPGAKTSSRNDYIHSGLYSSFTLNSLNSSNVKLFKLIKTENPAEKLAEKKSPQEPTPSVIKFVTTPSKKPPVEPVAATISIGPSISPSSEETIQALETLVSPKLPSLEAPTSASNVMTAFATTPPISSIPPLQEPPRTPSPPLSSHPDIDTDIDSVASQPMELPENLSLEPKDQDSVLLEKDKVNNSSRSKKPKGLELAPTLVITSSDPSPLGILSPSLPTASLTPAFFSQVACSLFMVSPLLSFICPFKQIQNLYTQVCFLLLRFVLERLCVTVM
The settings on record: protein: recombinant; tags: N-terminal GST; dsDNA, one strand shown. In outline:
as §1

A further assay has as its target T4, ETV2 (Homo sapiens, UniProt O00321 1-342).
T4 sequence: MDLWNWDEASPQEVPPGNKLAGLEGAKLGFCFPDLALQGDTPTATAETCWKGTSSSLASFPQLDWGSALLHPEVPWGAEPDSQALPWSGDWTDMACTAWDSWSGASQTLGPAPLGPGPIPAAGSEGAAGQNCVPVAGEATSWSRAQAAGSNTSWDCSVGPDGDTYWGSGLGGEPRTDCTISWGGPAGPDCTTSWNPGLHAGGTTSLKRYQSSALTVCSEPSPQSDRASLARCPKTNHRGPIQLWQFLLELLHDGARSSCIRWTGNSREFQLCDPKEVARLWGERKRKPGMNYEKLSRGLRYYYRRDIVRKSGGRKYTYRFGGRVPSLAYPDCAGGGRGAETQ
The settings on record: protein: recombinant; tags: N-terminal GST; dsDNA, one strand shown. In outline: as §1

In the next assay the target is T5, ELF3 (Homo sapiens, UniProt P78545 1-371).
T5 sequence: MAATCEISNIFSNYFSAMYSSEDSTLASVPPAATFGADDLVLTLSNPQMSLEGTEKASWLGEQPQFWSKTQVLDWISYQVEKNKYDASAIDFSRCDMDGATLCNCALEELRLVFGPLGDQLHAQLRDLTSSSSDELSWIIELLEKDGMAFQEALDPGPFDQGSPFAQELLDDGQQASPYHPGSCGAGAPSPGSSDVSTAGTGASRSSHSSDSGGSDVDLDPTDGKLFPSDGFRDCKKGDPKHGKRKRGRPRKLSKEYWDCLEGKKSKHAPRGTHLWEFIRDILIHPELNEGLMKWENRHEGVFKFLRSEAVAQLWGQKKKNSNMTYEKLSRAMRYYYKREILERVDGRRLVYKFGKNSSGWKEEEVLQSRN
The settings on record: protein: recombinant; tags: N-terminal GST; dsDNA, one strand shown. The essentials: as §1

A further assay has as its target CRX (Homo sapiens, UniProt O43186 1-299). The settings on record: protein: recombinant; tags: N-terminal GST; dsDNA, one strand shown. In outline:
as §1

The target of another assay is ETV1 (Homo sapiens, UniProt P50549 1-477). The settings on record: protein: recombinant; tags: N-terminal GST; dsDNA, one strand shown. In outline:
as §1

In the next assay the target is T6, ERF (Homo sapiens, UniProt P50548 1-548).
T6 sequence: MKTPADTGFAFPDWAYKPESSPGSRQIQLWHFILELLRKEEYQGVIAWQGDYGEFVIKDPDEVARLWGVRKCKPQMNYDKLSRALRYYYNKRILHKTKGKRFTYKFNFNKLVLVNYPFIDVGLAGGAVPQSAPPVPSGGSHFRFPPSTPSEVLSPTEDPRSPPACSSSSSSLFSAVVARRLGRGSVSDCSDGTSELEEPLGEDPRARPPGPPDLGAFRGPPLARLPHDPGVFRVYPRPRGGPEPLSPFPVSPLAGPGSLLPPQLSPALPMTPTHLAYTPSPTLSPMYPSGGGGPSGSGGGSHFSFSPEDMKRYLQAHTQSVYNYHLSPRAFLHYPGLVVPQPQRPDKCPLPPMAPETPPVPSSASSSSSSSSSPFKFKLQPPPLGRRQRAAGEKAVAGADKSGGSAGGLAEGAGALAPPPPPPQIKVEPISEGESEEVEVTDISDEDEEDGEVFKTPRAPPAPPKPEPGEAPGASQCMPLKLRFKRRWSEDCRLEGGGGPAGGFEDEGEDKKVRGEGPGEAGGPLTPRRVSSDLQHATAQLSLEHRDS
The settings on record: protein: recombinant; tags: N-terminal GST; dsDNA, one strand shown. In outline: as §1

In a further assay the target is T7, ETV3L (Homo sapiens, UniProt Q6ZN32 1-361).
T7 sequence: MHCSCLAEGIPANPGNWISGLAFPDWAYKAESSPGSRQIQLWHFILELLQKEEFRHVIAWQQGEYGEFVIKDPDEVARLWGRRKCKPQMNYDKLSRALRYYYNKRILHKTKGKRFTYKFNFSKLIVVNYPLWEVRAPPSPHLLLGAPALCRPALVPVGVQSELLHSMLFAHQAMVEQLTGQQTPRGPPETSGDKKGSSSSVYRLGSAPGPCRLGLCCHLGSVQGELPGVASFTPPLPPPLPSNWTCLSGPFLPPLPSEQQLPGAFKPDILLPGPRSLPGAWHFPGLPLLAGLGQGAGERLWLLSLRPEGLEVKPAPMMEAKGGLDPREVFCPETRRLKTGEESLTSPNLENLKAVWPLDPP
As to conditions: protein: recombinant; tags: N-terminal GST; dsDNA, one strand shown. The essentials: as §1

Another assay concerns the target T8, ETS2 (Homo sapiens, UniProt P15036 1-469).
T8 sequence: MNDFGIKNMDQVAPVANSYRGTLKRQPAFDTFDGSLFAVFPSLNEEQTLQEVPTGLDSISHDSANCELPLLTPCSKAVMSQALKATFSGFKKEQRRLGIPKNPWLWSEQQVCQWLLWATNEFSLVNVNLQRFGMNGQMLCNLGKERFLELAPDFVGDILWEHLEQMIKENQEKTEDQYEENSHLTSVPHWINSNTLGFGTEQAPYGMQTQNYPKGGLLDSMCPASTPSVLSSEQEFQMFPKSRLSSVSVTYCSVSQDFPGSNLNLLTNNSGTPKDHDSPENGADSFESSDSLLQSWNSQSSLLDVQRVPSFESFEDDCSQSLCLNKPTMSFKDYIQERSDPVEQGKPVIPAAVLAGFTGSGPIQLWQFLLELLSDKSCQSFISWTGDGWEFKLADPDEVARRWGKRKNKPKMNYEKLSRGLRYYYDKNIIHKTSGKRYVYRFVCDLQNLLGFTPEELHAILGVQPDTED
The settings on record: protein: recombinant; tags: N-terminal GST; dsDNA, one strand shown. The essentials: as §1

A further assay concerns the target T9, SPDEF (Homo sapiens, UniProt O95238 1-335).
T9 sequence: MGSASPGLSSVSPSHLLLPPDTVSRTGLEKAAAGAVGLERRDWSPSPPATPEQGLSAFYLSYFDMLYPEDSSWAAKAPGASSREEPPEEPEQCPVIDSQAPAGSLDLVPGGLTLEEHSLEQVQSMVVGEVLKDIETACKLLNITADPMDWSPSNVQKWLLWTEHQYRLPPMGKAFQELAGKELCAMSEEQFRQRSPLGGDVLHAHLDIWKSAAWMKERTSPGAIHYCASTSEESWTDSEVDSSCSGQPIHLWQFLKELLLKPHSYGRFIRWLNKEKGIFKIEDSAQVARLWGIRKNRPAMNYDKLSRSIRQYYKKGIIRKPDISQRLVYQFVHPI
The settings on record: protein: recombinant; tags: N-terminal GST; dsDNA, one strand shown. In outline:
as §1

A further assay addresses T10, ETV7 (Homo sapiens, UniProt Q9Y603 1-341).
T10 sequence: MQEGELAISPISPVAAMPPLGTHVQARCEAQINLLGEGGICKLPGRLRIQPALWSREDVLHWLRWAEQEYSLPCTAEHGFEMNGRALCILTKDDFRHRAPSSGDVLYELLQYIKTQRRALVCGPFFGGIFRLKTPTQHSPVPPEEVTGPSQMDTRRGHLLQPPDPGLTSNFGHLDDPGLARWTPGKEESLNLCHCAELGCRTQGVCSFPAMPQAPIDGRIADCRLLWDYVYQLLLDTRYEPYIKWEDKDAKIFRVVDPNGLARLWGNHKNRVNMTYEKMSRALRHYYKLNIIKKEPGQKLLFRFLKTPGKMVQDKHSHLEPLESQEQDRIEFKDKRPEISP
As to conditions: protein: recombinant; tags: N-terminal GST; dsDNA, one strand shown. The essentials:
as §1

For the next assay, the target named is T11, ELF5 (Homo sapiens, UniProt Q9UKW6-2 1-255).
T11 sequence: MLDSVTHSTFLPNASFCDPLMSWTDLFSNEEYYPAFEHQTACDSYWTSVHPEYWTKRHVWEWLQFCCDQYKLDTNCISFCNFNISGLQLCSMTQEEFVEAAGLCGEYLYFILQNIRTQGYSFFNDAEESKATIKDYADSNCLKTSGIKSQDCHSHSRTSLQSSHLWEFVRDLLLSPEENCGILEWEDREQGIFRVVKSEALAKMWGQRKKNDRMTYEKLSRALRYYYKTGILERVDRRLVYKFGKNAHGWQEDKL
As to conditions: protein: recombinant; tags: N-terminal GST; dsDNA, one strand shown. In outline: as §1

The target in a further assay is T12, ETV3 (Homo sapiens, UniProt P41162-2 1-143).
T12 sequence: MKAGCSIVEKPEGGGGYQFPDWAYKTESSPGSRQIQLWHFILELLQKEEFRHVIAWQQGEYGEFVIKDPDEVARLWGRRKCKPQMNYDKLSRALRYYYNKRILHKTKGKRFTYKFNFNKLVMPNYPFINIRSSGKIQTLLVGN
As to conditions: protein: recombinant; tags: N-terminal GST; dsDNA, one strand shown. In outline:
as §1

The next assay concerns the target ETV6 (Homo sapiens, UniProt P41212 1-452). The settings on record: protein: recombinant; tags: N-terminal GST; dsDNA, one strand shown. The essentials:
as §1

Chain of ELF4 (Q99607 whole entry): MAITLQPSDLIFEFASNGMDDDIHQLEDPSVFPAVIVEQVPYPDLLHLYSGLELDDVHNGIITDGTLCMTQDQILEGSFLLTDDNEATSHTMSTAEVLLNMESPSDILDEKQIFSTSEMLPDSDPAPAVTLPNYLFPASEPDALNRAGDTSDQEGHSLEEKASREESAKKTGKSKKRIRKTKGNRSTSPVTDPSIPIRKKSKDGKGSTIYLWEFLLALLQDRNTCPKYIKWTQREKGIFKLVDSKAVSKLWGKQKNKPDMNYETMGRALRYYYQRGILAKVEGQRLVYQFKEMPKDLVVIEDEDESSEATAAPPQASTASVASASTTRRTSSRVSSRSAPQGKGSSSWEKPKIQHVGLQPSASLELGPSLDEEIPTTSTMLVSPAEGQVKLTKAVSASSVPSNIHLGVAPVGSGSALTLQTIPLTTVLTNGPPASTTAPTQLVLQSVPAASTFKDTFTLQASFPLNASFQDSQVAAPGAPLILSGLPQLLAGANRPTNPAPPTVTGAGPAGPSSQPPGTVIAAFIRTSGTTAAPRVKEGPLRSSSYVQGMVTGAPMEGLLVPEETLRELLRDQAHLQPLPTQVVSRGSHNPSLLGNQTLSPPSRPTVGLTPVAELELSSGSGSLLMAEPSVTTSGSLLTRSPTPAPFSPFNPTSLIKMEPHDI
Chain of HSF1 (Q00613 whole entry): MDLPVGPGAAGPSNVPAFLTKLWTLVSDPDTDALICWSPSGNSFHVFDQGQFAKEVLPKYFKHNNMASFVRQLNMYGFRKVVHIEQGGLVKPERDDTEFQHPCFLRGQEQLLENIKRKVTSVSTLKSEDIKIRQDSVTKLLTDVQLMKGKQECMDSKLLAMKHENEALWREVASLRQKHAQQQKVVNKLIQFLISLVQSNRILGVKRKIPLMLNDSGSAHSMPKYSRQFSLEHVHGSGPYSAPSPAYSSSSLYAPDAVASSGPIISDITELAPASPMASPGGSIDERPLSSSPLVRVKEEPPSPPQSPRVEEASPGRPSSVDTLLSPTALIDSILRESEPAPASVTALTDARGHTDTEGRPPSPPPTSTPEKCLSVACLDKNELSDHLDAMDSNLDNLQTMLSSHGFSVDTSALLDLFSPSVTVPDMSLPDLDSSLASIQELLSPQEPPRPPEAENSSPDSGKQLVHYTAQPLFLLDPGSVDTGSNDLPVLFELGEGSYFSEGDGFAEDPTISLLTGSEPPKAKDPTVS
Chain of ETV6 (P41212 whole entry): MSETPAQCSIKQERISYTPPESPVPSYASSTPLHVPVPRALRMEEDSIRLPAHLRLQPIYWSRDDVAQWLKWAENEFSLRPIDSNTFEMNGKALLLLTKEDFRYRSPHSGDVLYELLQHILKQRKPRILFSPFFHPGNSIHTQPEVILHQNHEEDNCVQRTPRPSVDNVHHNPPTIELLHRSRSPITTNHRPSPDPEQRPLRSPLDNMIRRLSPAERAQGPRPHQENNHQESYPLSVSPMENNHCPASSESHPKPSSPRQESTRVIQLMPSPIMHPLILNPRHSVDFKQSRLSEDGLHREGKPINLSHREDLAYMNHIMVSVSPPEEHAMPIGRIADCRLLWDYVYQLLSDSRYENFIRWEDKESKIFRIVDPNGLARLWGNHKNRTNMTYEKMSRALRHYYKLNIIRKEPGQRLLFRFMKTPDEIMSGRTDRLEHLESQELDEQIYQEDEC
Chain of ETV1 (P50549 whole entry): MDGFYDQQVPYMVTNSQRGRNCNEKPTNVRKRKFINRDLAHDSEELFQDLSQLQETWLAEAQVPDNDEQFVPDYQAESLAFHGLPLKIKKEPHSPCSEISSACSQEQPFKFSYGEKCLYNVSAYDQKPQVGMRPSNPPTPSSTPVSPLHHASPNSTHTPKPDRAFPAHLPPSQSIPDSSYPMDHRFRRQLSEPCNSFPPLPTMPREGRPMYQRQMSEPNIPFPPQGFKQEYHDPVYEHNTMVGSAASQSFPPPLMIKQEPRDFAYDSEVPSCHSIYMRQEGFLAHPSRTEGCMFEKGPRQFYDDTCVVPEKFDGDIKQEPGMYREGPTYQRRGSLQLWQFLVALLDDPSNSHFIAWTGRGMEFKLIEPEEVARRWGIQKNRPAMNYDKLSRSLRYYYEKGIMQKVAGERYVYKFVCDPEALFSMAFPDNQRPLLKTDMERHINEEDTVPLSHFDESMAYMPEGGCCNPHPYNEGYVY
Chain of ETV5 (P41161 whole entry): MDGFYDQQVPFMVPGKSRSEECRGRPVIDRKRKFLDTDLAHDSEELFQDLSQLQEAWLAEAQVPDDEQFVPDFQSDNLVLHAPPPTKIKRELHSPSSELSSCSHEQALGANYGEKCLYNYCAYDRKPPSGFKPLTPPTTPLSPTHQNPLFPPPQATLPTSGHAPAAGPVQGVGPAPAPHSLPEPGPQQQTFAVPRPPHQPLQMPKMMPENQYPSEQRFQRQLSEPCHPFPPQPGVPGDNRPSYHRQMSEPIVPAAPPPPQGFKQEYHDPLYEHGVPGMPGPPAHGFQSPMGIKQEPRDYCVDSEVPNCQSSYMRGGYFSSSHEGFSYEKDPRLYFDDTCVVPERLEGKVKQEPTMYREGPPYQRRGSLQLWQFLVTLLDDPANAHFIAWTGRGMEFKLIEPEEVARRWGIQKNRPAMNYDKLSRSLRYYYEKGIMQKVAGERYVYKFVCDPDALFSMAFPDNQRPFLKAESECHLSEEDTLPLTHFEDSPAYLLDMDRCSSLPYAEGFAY
Chain of CRX (O43186 whole entry): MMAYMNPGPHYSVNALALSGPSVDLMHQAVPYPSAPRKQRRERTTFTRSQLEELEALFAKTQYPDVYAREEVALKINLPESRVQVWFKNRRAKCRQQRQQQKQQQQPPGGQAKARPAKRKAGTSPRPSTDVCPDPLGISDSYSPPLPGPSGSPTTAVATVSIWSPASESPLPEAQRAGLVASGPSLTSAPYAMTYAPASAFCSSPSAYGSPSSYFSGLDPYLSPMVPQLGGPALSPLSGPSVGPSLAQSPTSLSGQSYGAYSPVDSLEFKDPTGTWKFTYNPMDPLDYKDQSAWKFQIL

For the sequence CTCTAC, the binding signal is 1.57 fold enrichment (6-mer frequency, TF over GST control) in the assay with FEV; 1.33 fold enrichment (6-mer frequency, TF over GST control) with ETV5; 1.37 fold enrichment (6-mer frequency, TF over GST control) with HSF1; 1.51 fold enrichment (6-mer frequency, TF over GST control) in the assay with SPIC; 1.46 fold enrichment (6-mer frequency, TF over GST control) in the assay with ELF4; 1.38 fold enrichment (6-mer frequency, TF over GST control) with ELK4. Moreover, the binding signal with ETV2 was 1.35 fold enrichment (6-mer frequency, TF over GST control); with ELF3, 1.47 fold enrichment (6-mer frequency, TF over GST control); with CRX, 1.18 fold enrichment (6-mer frequency, TF over GST control); with ETV1, 1.4 fold enrichment (6-mer frequency, TF over GST control); with ERF, 1.45 fold enrichment (6-mer frequency, TF over GST control); with ETV3L it was 1.66 fold enrichment (6-mer frequency, TF over GST control). The binding signal with ETS2 was 1.48 fold enrichment (6-mer frequency, TF over GST control); in the assay with SPDEF it was 1.54 fold enrichment (6-mer frequency, TF over GST control); with ETV7, 1.28 fold enrichment (6-mer frequency, TF over GST control); with ELF5, 1.52 fold enrichment (6-mer frequency, TF over GST control); with ETV3, 1.51 fold enrichment (6-mer frequency, TF over GST control); in the assay with ETV6, 1.43 fold enrichment (6-mer frequency, TF over GST control).
